# Assay results reported in PubChem BioAssay AID1566 (Sanford-Burnham Center for Chemical Genomics, 2009).
# The whole screen tested about 290,000 compounds, of which about 1,800 (0.62%) were called active. Only a selection was taken, and actives are over-represented in it overall. Values without a mark were called inactive. No stated cut-off is given here; in the data, active means inhibition above about 50%; inactive means the rest.
# Experiment: inhibition of NOD2-driven NF-kB reporter – cell-based, luminescence, uHTS, HEK293 (AID 1566)
# Conditions: HEK293 NOD2/NF-kB luciferase reporter, at 4 µM, stronger effect = higher value
row,Structure (SMILES),inhibition
1,CC1CCCN(c2ccc3nc4ccccc4c(=O)n3n2)C1 (configuration not stated),4.1%
2,O=C(NC(=S)Nc1nc2c(s1)CCCC2)c1ccccc1,-7.3%
3,CC(=O)Oc1cccc(N2C(=O)C3CC=CCC3C2=O)c1 (configuration not stated),2.7%
4,Cc1csc(NC(=O)CSc2nnc(NC(=O)COc3ccc(Cl)cc3)s2)n1,-17.3%
5,CC(C)(C)c1ccc(-n2ncc3c2CCCC3NC(=O)CCN2CCCC2=O)cc1 (configuration not stated),57.1% (active)
6,Cc1ccc(CN2CCCN(C)CC2)c(C)c1,-3.4%
7,CCC(=O)c1ccccc1OCCN1CCN(Cc2ccccc2)CC1,2.5%
8,COc1ccc(C(=O)Nc2cc(OC)c(Cl)cc2OC)cc1,4.7%
9,CCCCNC1=CC(=O)C(=O)c2ccccc21,-26.1%
10,Cc1ccc(-n2c(C)cc(C(=O)COc3cccnc3[N+](=O)[O-])c2C)cc1,30.3%
11,COc1ccc(Nc2cc(Sc3ccc(OC)cc3)ncn2)cc1,55.2% (active)
12,Cc1nn(-c2ccc(C(=O)O)cc2)c(C)c1Cl,11.5%
13,CN(C)CCNC(=O)c1cc2cc(Br)ccc2oc1=O,-0.6%
14,Cc1cc(C(=O)Nc2ccccc2C(=O)O)ccc1NC(=O)COc1cccc(C)c1C,47.7%
15,CCN(CC)c1nc2c(c(=O)[nH]c(=O)n2C)n1Cc1ccccc1Cl,5.7%
16,CN=c1scc(-c2cccs2)n1/N=C/c1ccccc1O,88.7% (active)
17,C=CCNC(=O)c1c(Cl)cccc1Cl,11.9%
18,COc1cccc(C(=O)O/N=C(\C)c2cnccn2)c1,4.6%
19,Cc1cc(NC(=O)CN(C)S(=O)(=O)c2cccc(Cl)c2)no1,0.9%
20,CCOC(=O)C(=CNc1ccc(NC2=NCC(C)(C)S2)cc1)C(=O)OCC,34.9%
21,CSc1nsc(SCC(=O)NCc2ccccc2)n1,-5.3%
22,CCN(CC)c1ccc2cc(C(N)=O)c(=O)oc2c1,-17.6%

row,Structure (SMILES),inhibition
1,Cc1ccc(C(=O)CSc2nnc3ccccn23)c(C)c1,-52.8%
2,O=C(NCCN1CCOCC1)c1ccccc1N1C(=O)[C@@H]2Cc3c([nH]c4ccccc34)C(c3ccccc3)N2C1=O (some centres not stated),5.2%
3,Cc1c(CCC(=O)O)c(=O)oc2c(C)c3occ(-c4ccc(Br)cc4)c3cc12,41%
4,O=c1oc2ccc(Cl)cc2cc1-c1nnc(Nc2cccc(C(F)(F)F)c2)s1,9%
5,O=C(c1ccc(N2CCN(C(=O)c3ccc(F)cc3F)CC2)cc1)c1cccc(F)c1,10.3%
6,Cc1ccc(C2(c3ccc(C)cc3)CC2C(=O)Nc2ccc([N+](=O)[O-])cc2O)cc1 (configuration not stated),52.6% (active)
7,CC(C)(C(N)=O)N1CCN(c2ncc(C(F)(F)F)cc2Cl)CC1,9.3%
8,CCOc1ccccc1C(=O)OCC(=O)NCCNC(=O)COC(=O)c1ccccc1OCC,-4.3%
9,Cc1ccccc1NC(=O)N1CCCC(c2nc(-c3ccc(C(C)C)cc3)no2)C1 (configuration not stated),72.9% (active)
10,COc1ccc(N2C(=O)NC3CC2(C)Oc2ccccc23)cc1 (configuration not stated),15.5%
11,CCOC(=O)N1CCN(S(=O)(=O)N2CCCC(C(=O)NCCCN3CC(C)CC(C)C3)C2)CC1 (configuration not stated),-13.2%
12,Cc1cc(=O)[nH]c2ccc(S(=O)(=O)Nc3ccccc3)cc12,4.4%
13,O=C(Nc1ccc(Cl)cc1C(F)(F)F)c1ccccc1Cl,3.5%
14,Cc1cc(C=C2C(=O)c3ccccc3C2=O)c(C)n1-c1ccc(Cl)cc1,19.2%
15,O=C(O)CSCC(=O)Nc1ccc(C2CCCCC2)cc1,73.5% (active)
16,O=C(O)c1ccc(NCc2ccc3c(c2)OCO3)cc1,6.2%
17,COc1cc(CC(=O)Nc2ccc3c(c2)CCC3)cc(OC)c1OC,24.2%
18,Cc1ccc(Sc2ccc(NC(=O)CCl)cc2)cc1C,0.9%
19,Cc1nc(SCc2ccc(C(=O)O)cc2)nc2c1CCCC2,54.6% (active)
20,C/C(=N\Nc1ccc(C)c(Cl)c1)c1ccncc1,-32.8%
21,Cc1sc2nc3c(C(=O)N4CCN(c5ccccn5)CC4)cccn3c(=O)c2c1C,3.3%
22,CN(c1ccc2nc3ccccc3c(=O)n2n1)C1CCCCC1,79% (active)

row,Structure (SMILES),inhibition
1,Cc1noc(C)c1COC(=O)COc1cccc2c1OC(C)(C)C2,6.1%
2,COc1ccc(-c2nsc3c(N4CCCC4)ncnc23)cc1,-61.9%
3,CC(=O)Nc1ccc(S(=O)(=O)N2CCN(CC(=O)NC3CCCC3)CC2)cc1,-8.9%
4,CC(=O)c1c(C)[nH]c(C(=O)OCC(=O)Nc2ccc(Cl)cc2[N+](=O)[O-])c1C,51% (active)
5,COc1ccccc1NC(=O)CSc1n[nH]c(-c2cccnc2)n1,8.6%
6,O=C(Nc1cccc(C(F)(F)F)c1)C1CCN(S(=O)(=O)c2ccc(N3CCCC3=O)cc2)CC1,34.8%
7,O=S(=O)(Nc1cccc(S(=O)(=O)N2CCCCCC2)c1)c1ccccc1,16.1%
8,COc1cc(/C=C/C(=O)O)ccc1OCc1ccccc1C#N,18%
9,Cc1nc2ccc(NC(=O)c3ccc(S(=O)(=O)N(C)c4ccccc4)cc3)cc2s1,35.2%
10,CCc1nnc(NC(=O)COc2ccccc2[N+](=O)[O-])s1,-7.9%
11,CN1C/C(=C/c2cccnc2)C(=O)/C(=C/c2cccnc2)C1,10.1%
12,Cc1csc2c(=O)sc(NC(=O)c3cccs3)nc12,25.6%
13,COC(=O)c1c(-c2ccccc2)csc1NC(=O)CSc1ncnc2sc(C)c(C)c12,34.6%
14,Cc1ccc(S(=O)(=O)c2c(N)n(CCN3CCOCC3)c3nc4ccccc4nc23)cc1C,-39.8%
15,CN1C(=O)/C(=C/c2ccccc2F)Sc2ccc(C(=O)NCC3CCCO3)cc21 (configuration not stated),17%
16,COc1ccc(/C=N/N2C(=O)CSC2=S)cc1,-23.8%
17,CN(C)C(=O)C(OC(=O)c1ccc2ccccc2n1)c1ccccc1 (configuration not stated),-9.4%
18,O=S(=O)(c1ccc(F)cc1)N1CCN(Cc2ccccn2)CC1,8.3%
19,COc1ccc(OCC(=O)N/N=C/c2ccc(N(C)C)cc2)cc1,-12.2%
20,O=C(CCCCn1c(=O)c2ccccc2n(CC(=O)Nc2ccccc2)c1=O)NCc1ccco1,3.3%
21,COc1ccc(/C=N/n2c(SC)nnc2-c2ccccc2)c(OC)c1OC,-38.9%
22,Cc1ccc(NC(=O)Cc2ccccc2)c(C)c1,-14.9%

row,Structure (SMILES),inhibition
1,Cc1sc2ncnc(NC3CCN(Cc4ccccc4)CC3)c2c1C,36.9%
2,CC(=O)N1CCN(c2ccc(NC(=S)NC(=O)COc3ccc(C(C)(C)C)cc3)cc2)CC1,68.1% (active)
3,Cc1cc(C)n2nc(SCC(=O)c3ccccc3)nc2n1,-15.3%
4,COc1ccc(S(=O)(=O)N2CCCCC2)cc1NC(=O)CN(C)C1CCCCC1,8%
5,Cc1cc(=O)[nH]c(SCC(=O)Nc2ccnc3ccccc23)n1,26.4%
6,O=C(Nc1nnc(C2CC2)s1)c1ccc(Cl)c(S(=O)(=O)N2CCc3ccccc3C2)c1,41.6%
7,CS(=O)(=O)N(CC(=O)NCCSCc1ccccc1Cl)c1ccc(F)cc1,3%
8,Cc1ccc(S(=O)(=O)N2CCN3CCCC3C2)cc1 (configuration not stated),17.2%
9,Cc1nc2scc(C)n2c(=O)c1S(=O)(=O)Nc1ccc(N2CCOCC2)cc1,14.2%
10,COc1cc(C(=O)NCc2ccncc2)cc(OC)c1OC,10.3%
11,O=C(CNc1ccccc1)N/N=C/c1c(O)ccc2ccccc12,19.3%
12,O=C(CN1CCN(C(c2ccccc2)c2ccccc2)CC1)Nc1ccc(N2CCOCC2)cc1,6.9%
13,C[C@@H]1C(=O)O[C@H]2[C@H]1CC[C@@]1(C)C(=O)C=C[C@@](C)(O)[C@H]21,1.1%
14,Cc1cccc(NC(=O)COC(=O)C2C3CC4OC(=O)C2C4C3)c1C (configuration not stated),-27.4%
15,COc1ccc(N/C(N)=N/c2nc(CSc3nnc(C)s3)cc(=O)[nH]2)cc1,-37.9%
16,O=C(NC1CCCc2ccccc21)c1ccc([N+](=O)[O-])cc1 (configuration not stated),1.7%
17,Cc1ccc(C(=O)N/C(=C\c2ccc(-c3ccccc3[N+](=O)[O-])o2)C(=O)NCCN(C)C)cc1,50.5% (active)
18,Cc1cc2ncc(C(=O)Nc3ccsc3C(=O)O)c(C)n2n1,20.1%
19,O=C(NC1CCCC1)C(NS(=O)(=O)c1cccc2nsnc12)c1ccccc1 (configuration not stated),15.9%
20,CCN(CC)c1ccc2nc3ccccc3[n+](CC)c2c1,74.8% (active)
21,COc1ccccc1C(CNc1ncnc2sc(C)c(C)c12)N(C)C (configuration not stated),18.9%
22,C/C(Cn1nnc([N+](=O)[O-])n1)=N\NC(=O)c1ccc(O)cc1,37.7%

row,Structure (SMILES),inhibition
1,CC(=O)c1c(O)ccc2c(-c3ccccc3)cc(=O)oc12,13%
2,CCCCCCCCCc1nc2sc3c(c2c(=O)n1NC(=O)c1ccccc1[N+](=O)[O-])CC(C)(C)OC3,12.2%
3,CCCCN=C1NN=C(c2ccc3c(c2)OCCO3)CS1,-57.3%
4,O=C(C1=C(O)C(=O)N(c2nccs2)C1c1ccccc1)c1cc2ccccc2o1 (configuration not stated),-20.5%
5,CCOC(=O)C1=C(c2ccccc2)O/C(=C(\C(=O)OC)C(F)(F)F)S1,-23%
6,Cc1ccc(NC(=O)Nc2ccc3c(c2)CCC3)cc1C,-15.3%
7,Cc1ncc(CO)c(/C=N/NC(=O)c2ccc(O)cc2)c1O,-8.9%
8,COc1cc(C(=O)Nc2sc3c(c2C(=O)O)CCC3)cc(OC)c1OC,23.1%
9,COc1ccc(NC(=O)c2cccc(N3C(=O)C4C5C=CC(C6CC56)C4C3=O)c2)cc1 (configuration not stated),9.4%
10,CCN=C1NN=C(c2cc(C)n(CCc3ccccc3)c2C)CS1,0.1%
11,O=C(Nc1nncs1)C1COc2ccccc2O1 (configuration not stated),-9%
12,Cc1cc(C)c(C#N)c(SCc2nnc(-c3ccccc3[N+](=O)[O-])o2)n1,-197%
13,CC1(C)c2ccccc2N2CCC(=O)NC21/C=C/c1ccco1 (configuration not stated),3.8%
14,Cc1ccc(OCC(=O)c2cc(C)n(C)c2C)c([N+](=O)[O-])n1,32.9%
15,CCOC(=O)c1c(N)sc(C(=O)N(CC)CC)c1C,2.6%
16,COC(=O)COc1ccc(S(=O)(=O)N2CCCCC2)cc1[N+](=O)[O-],4.8%
17,Cc1ccc(C#N)c(SCc2nnc(-c3ccc(Cl)cc3)o2)n1,67.8% (active)
18,Cc1occc1-c1nnc(SCC(=O)O)n1-c1ccccc1,-13.8%
19,CCOc1ccc(C(=O)CCC(=O)O)cc1,16%
